Common to all, as to assay: NCI-60 one-dose screen, 48 h (100 = growth as untreated, 0 = no growth, -100 = all killed)
Holding throughout (conditions): 10 µM unless noted

Test [1] has as its system SR leukemia.
For test [2], the system named is RPMI-8226 leukemia.
Test [3] relates to OVCAR-8 ovarian.
Test [4] deals with OVCAR-5 ovarian.
The test system of test [5] is OVCAR-4 ovarian.
Test [6] has as its system SK-OV-3 ovarian.
For test [7], the system named is IGROV1 ovarian.
Test [8] has as its system OVCAR-3 ovarian.
Test [9] deals with HS 578T breast.
Test [10] relates to NCI/ADR-RES ovarian.

Our source for the growth values is PubChem BioAssay (NCI).

The structures appear in SMILES notation. The panel holds about 83,000 compounds, 20% with a hit somewhere; the sample as a whole holds those more often.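 Cell lines were cultured in 96-well plates, exposed to a single compound concentration, and assessed for percent growth 48 hours later.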 Unmarked numbers belong to inactive results. Active and inactive are the calls of the source. The calls were made as follows: active = growth percent below 10; inactive = the rest.

In the case of `Clc1ccc(C2CC(c3cccc(Nc4ccncc4)c3)=NN2c2cc(Cl)cc(Cl)c2)cc1` (stereo not given), the growth is 6.05% (active) in test [1]; 43.4% in test [2]; -7.8% (active) in [3]; 84.4% in test [4]; 33.7% in test [5]; 90.7% in test [6]. In addition, the growth was 44.6% in test [7], 76.9% in test [8], 78% in [9] and 68.3% in test [10].
`O=C(N/N=C/c1ccncc1)c1ccccc1Nc1cccc(C(F)(F)F)c1`: the growth in [1] was 4.74% (active); in [2], 52.3%; in test [3] it was 79.1%; in test [4], 89.5%; in test [5], 66%; in test [6] it was 86.4%. The growth was 86.8% in test [7], 64.7% in test [8], 103% in test [9] and 70.7% in [10].
Turning to `COc1cc(NCCN(CC(C)C)C2CCCC2)c2ncccc2c1`, the growth in [1] was 82.6%; in test [2], 99.2%; in test [3], 84.9%; in test [4], 96.4%; in test [5], 36.6%; in [6] it was 97.7%. For the same compound, the growth in test [7] is 86.8%; in [8] it was 83.1%; in [9] it was 84.2%; in test [10], 86.6%.
`Cc1c2c(cc[n+]1Cc1ccc(F)cc1)c1ccc(OCc3cccc(F)c3)cc1n2Cc1cccc(F)c1`: the growth in test [1] is -48.7% (active); in test [2] it was -33% (active); in test [3], -81.6% (active); in [4], 4.86% (active); in [5], -80.8% (active); in [6], 2.43% (active). The growth in test [7] is -67.4% (active); in test [8], -98.5% (active); in test [9] it was -40.9% (active); in test [10], 85%.
Take `COc1ccc(Nn2c(SCC(=O)Nc3nc(-c4ccc(Cl)cc4)cs3)nc(C)c2C)cc1`: the growth is 40.3% in test [1]; 35.7% in test [2]; 43.9% in [3]; 111% in test [4]; 37% in test [5]; 77.8% in [6]. Besides, the growth was 70.9% in test [7], 60.7% in test [8], 86.1% in [9] and 23.1% in test [10].
`COc1ccc(-c2nc(N/N=C/c3cccc(O)c3)nc(N3CCOCC3)c2C#N)cc1`: the growth in [1] is -20.3% (active); in test [2], 32.1%; in [3] it was 68.8%; in [4], 117%; in test [5], 89.3%; in test [6] it was 104%. The growth in test [7] was 71.2%; in test [8] it was 75.8%; in [9] it was 69.3%; in test [10], 74.8%.
Take `O=C(O)CNC(=O)CN1C(=O)c2ccccc2C1=O`: the growth was 102% in test [1]; 101% in [2]; 94.4% in test [3]; 101% in test [4]; 115% in test [5]; 90.7% in [6]. The growth in test [7] is 107%; in [8], 116%; in test [9], 113%; in [10] it was 104%.
For the compound `[2H]C1([2H])NC([2H])([2H])C([2H])([2H])N(c2ccc(Nc3ncc4cc(C(=O)N(C)C)n(C5CCCC5)c4n3)nc2)C1([2H])[2H]`, the growth in test [1] is 39.8%; in test [2], 34.8%; in test [3], 85.2%; in [4], 39.8%; in [5] it was 92.7%; in test [6], 58.3%. Further, the growth in test [7] is 73.4%; in test [8], 107%; in test [9] it was 71.2%; in [10], 104%.
In the case of `Clc1ccc(C2CC(c3cccc(Nc4ccncc4)c3)=NN2c2ccccc2)cc1` (stereo not given), the growth in test [1] is 2.19% (active); in test [2], 1.08% (active); in test [3], -7.33% (active); in test [4], 82.6%; in test [5] it was 45.5%; in [6], 81.4%. For the same compound, the growth is 25.9% in test [7], 64.4% in [8], 83.9% in [9] and 78.8% in [10].
As to `CC1(C)CN(c2cnc(C(=O)Nc3cc(F)cc4cccnc34)cn2)CCN1`, the growth was 7.28% (active) in test [1]; 75.6% in test [2]; 96.5% in test [3]; 86.1% in [4]; 15% in test [5]; 79.5% in test [6]. Further, the growth in [7] is 36.2%; in [8] it was 10.6%; in test [9], 71.6%; in test [10], 90.9%.
Take `Nc1ccccc1NC(=O)c1ccc(CN2CCC/C(=C\c3cccc(Cl)c3)C2=O)cc1`: the growth is 10.4% in [1]; -18.7% (active) in test [2]; 10.2% in test [3]; 36.7% in [4]; 33.7% in [5]; 13.1% in test [6]. Besides, the growth is 17.8% in [7], 5.7% (active) in [8], 43.1% in [9] and 5% (active) in [10].
Take `O=C(Nc1ccc(F)cc1)c1c(NC(=O)C(F)(F)F)sc2c1CCCCC2`: the growth in test [1] was 2.35% (active); in [2], -36.8% (active); in test [3], 8.06% (active); in test [4], 22.7%; in [5] it was 4.42% (active); in test [6] it was -16.8% (active). Besides, the growth in test [7] was 18.1%; in test [8], 4.39% (active); in test [9], -6.84% (active); in test [10] it was 0.19% (active).
In the case of `CC(=O)c1c(C)[nH]c(-c2nc3ccc(N4CCN(C)CC4)cc3[nH]2)c1-c1ccccc1`, the growth in [1] was 28.4%; in test [2], 3.67% (active); in test [3], 45.6%; in [4], 34.8%; in test [5], 33.4%; in test [6] it was 20.5%. In addition, the growth in [7] is 23.8%; in [8], 28.8%; in test [9] it was 9.13% (active); in [10], 36.3%.
